# Measurements: PubChem BioAssay AID2283221 (EPA ToxCast)
# Records with an inconclusive call do not appear. Activity calls are given as the source filed them. How the source made its calls: active means hit-call score of the fitted dose curve at least 0.9, where 1 is the maximum; inconclusive means response in the unintended direction; inactive means score below 0.9.
# Target: human Spleen Associated Tyrosine Kinase (Syk), SYK (gene 6850) (UniProt P43405)
# Assay: NVS_ENZ_hSyk: NovaScreen (NVS) Enzymatic Assay for human Spleen Associated Tyrosine Kinase (Syk)
# Experimental: NVS_ENZ_hSyk is a biochemical, single-readout assay that uses extracted gene-proteins in a cell-free assay. Measurements were taken 1 hour after chemical dosing in a 96-well plate.NVS_ENZ_hSyk is one of one assay component(s) measured or calculated from the NVS_ENZ_hSyk assay. It is designed to make measurements of enzyme activity, a form of enzyme reporter, as detected with fluorescence intensity signals by Fluorescence and electrophoretic mobility shift technology.Data from the assay component NVS_ENZ_hSyk was analyzed into 1 assay endpoint. This assay endpoint, NVS_ENZ_hSyk, was analyzed in the positive analysis fitting direction relative to DMSO as the negative control and baseline of activity. Using a type of enzyme reporter, loss-of-signal activity can be used to understand changes in the enzymatic activity as they relate to the gene SYK. Furthermore, this assay endpoint can be referred to as a primary readout, because this assay has produced […] where this one serves a enzymatic activity function. To generalize the intended target to other relatable targets, this assay endpoint is annotated to the kinase intended target family, where the subfamily is non-receptor tyrosine kinase.
# Binding assays used specific radioligands (tritiated, iodinated) with non-radioactive competitive displacement ligands in agonist or antagonist protocols (as indicated) and various reference compounds and inhibitors to titrate specific binding to receptors and transporters. Most enzyme assays (CYPs, kinases, phosphatases, proteases, HDACs) used recombinant protein and specific substrates (fluorescence mostly, some colorimetric and radioactive) and inhibitors, followed by a biochemical separation of substrate and product. All assays for the biochemical HTS were initially run in duplicate at a single concentration (10 uM for CYP450 assays and 25 uM for all others). Assay-chemical combinations meeting a pre-defined threshold (e.g., 30% inhibition and other criteria defined below) were then run in singleton concentration-response format with maximum concentration of 20 uM for CYPs and 50 uM for all others. Each assay was run with positive and negative controls, and concurrent controls on every plate. The follow-up (secondary) screen tested active chemical-pairs in concentration series, as well as a few additional assays not tested in the primary screen, some selected negative inactives, and several cases re-run in the concentration series for confirmatory purposes.
Structure (SMILES),AC50,outcome
S=C(S)NCCNC(=S)S.[Mn+2].[S-]C([S-])=NCCN=C([S-])[S-].[Zn+2],9.71 µM (active),
CCNc1nc(Cl)nc(NC(C)C)n1,,inactive
COP(N)(=O)SC (configuration not stated),,inactive
O=C(O)C1(C(=O)Nc2ccc(Cl)cc2Cl)CC1,15.4 µM (active),
CCOCN(C(=O)CCl)c1c(C)cccc1CC,,inactive
CNc1cnn(-c2cccc(C(F)(F)F)c2)c(=O)c1Cl,,inactive
CC[C@H](C)[C@H]1O[C@]2(C=C[C@@H]1C)C[C@@H]1C[C@@H](C/C=C(\C)[C@@H](O[C@H]3C[C@H](OC)[C@@H](O[C@H]4C[C@H](OC)[C@@H](NC)[C@H](C)O4)[C@H](C)O3)[C@@H](C)/C=C/C=C3\CO[C@@H]4[C@H](O)C(C)=C[C@@H](C(=O)O1)[C@]34O)O2,,inactive
